Drawing on PubChem BioAssay (NCATS), this text covers Potency for six compounds.

Records with an inconclusive call do not appear. A call without a number means that no potency is given here. The source made the active and inactive calls. Calls come from the whole dose curve; as a rule, active = well fitted curve in the direction sought with a large enough effect; inconclusive = small, poorly fitted or top-dose-only effect, or another doubt; inactive = no such curve, though single readings can be large; an effect the other way counts as inactive or inconclusive. Positions of bridges follow the written chain, without caps; N, C: chain ends. Non-standard residues stand in square brackets, D forms with d. Residues, ends and D or L forms follow the SMILES beside them. *: point of attachment. X1 = CCC(C)C(N)C1=NC(C(=O)*)CS1; dOrn = NCCC[C@@H](N)C(=O)O
Potency is the fitted concentration of half-maximal effect.

One experiment is described as follows: BET inhibitor-based combinations targeting novel dependencies in MECOM-rearranged (r) AML: UCSD-AML1 cell line (AID 2202235). Note: nearly all actives have a fitted effect of over 40% in size. To be noted: UCSD-AML1 AML cells viability, CellTiter-Glo, 48 h; series mostly up to 46 µM. Put shortly:
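Seeding density was 500 cells/well, and drug exposure lasted 48 hr under standard culture conditions. Read-out used CellTiter-Glo reagent with a 15 min room-temperature incubation before luminescence measurement; AUC and Z-AUC summarize the normalized responses.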
A general note: Cellular ATP, detected with luciferase, serves as a proxy for viable cell number.
On to `O=C(O)c1cnn(-c2nc3cc(OC(F)(F)F)c(Cl)cc3[nH]2)c1`, for which the Potency result was “inactive”.
Still for that read-out and setting: the same measure for `C=CC(=O)Nc1cccc(Nc2nc(Nc3ccc(Oc4ccnc(C(=O)NC)c4)cc3)ncc2F)c1`: 18.6 µM (active).
Same read-out and setting: the same measure for `Oc1ccc(Nc2nc(-c3ccc(Cl)cc3)cs2)cc1`: 6.61 µM (active).
On the same count and under the same terms, the same measure for `CCOC(=O)C1=C(N)Oc2ccc(Br)cc2C1C(C#N)C(=O)OCC` (stereo not given): “inactive”.

A further experiment can be described thus: BET inhibitor-based combinations targeting novel dependencies in MECOM-rearranged (r) AML: AML-191 cell line (AID 2202236; note: nearly all actives have a fitted effect of over 35% in size). Particulars: AML-191 viability, CellTiter-Glo luminescence, 48 h; series mostly up to 46 µM. The method in brief:
(§1)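 Readout: CellTiter-Glo luminescence. Exposure: 48 h, 11 concentrations, 500 cells/well. Metric: AUC and within-line Z-AUC after DMSO/empty-well normalization.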
On to `CCC(C)C(N)C1=NC(C(=O)N[C@@H](CC(C)C)C(=O)N[C@H](CCC(=O)O)C(=O)N[C@H](C(=O)N[C@H]2CCCCNC(=O)[C@H](CC(N)=O)NC(=O)[C@@H](CC(=O)O)NC(=O)[C@H](Cc3cnc[nH]3)NC(=O)[C@@H](Cc3ccccc3)NC(=O)[C@H]([C@@H](C)CC)NC(=O)[C@@H](CCCN)NC2=O)[C@@H](C)CC)CS1` (stereo not given in full) (X1-L[dE]IK[dOrn]I[dF]H[dD]N; lactam 4-C), for which the Potency result was “inactive”.
Same read-out and setting: the same measure for `C=CC(=O)Nc1cccc(Nc2nc(Nc3ccc(Oc4ccnc(C(=O)NC)c4)cc3)ncc2F)c1`: 16.6 µM (active); for `Oc1ccc(Nc2nc(-c3ccc(Cl)cc3)cs2)cc1`: 16.6 µM (active); for `COC(=O)N1CCN(Cc2cccc(NC(=O)Nc3ccc(C)nc3)c2F)CC1`: “inactive”.
Still for that read-out and setting: next, `CCOC(=O)C1=C(N)Oc2ccc(Br)cc2C1C(C#N)C(=O)OCC` (stereo not given): “inactive”.

Another experiment in a line: BET inhibitor-based combinations targeting novel dependencies in MECOM-rearranged (r) AML: AML-194 cell line (AID 2202237; note: nearly all actives have a fitted effect of over 40% in size). To be noted: AML-194 (MECOM-r AML) viability, CellTiter-Glo, 48 h; series mostly up to 46 µM. Put shortly: as §1
Regarding `CCC(C)C(N)C1=NC(C(=O)N[C@@H](CC(C)C)C(=O)N[C@H](CCC(=O)O)C(=O)N[C@H](C(=O)N[C@H]2CCCCNC(=O)[C@H](CC(N)=O)NC(=O)[C@@H](CC(=O)O)NC(=O)[C@H](Cc3cnc[nH]3)NC(=O)[C@@H](Cc3ccccc3)NC(=O)[C@H]([C@@H](C)CC)NC(=O)[C@@H](CCCN)NC2=O)[C@@H](C)CC)CS1` (stereo not given in full) (X1-L[dE]IK[dOrn]I[dF]H[dD]N; lactam 4-C), the Potency result was “inactive”.
The same measure, in the same setting: next, `O=C(O)c1cnn(-c2nc3cc(OC(F)(F)F)c(Cl)cc3[nH]2)c1`: “inactive”; `C=CC(=O)Nc1cccc(Nc2nc(Nc3ccc(Oc4ccnc(C(=O)NC)c4)cc3)ncc2F)c1`: 18.6 µM (active).
For the compound `Oc1ccc(Nc2nc(-c3ccc(Cl)cc3)cs2)cc1`, the Potency entry is “inactive”.
Still for that read-out and setting: next, `COC(=O)N1CCN(Cc2cccc(NC(=O)Nc3ccc(C)nc3)c2F)CC1`: “inactive”; `CCOC(=O)C1=C(N)Oc2ccc(Br)cc2C1C(C#N)C(=O)OCC` (stereo not given): “inactive”.
